In the supplement of paper PMC10338343:
± gives the standard deviation.

System: MILI (PIWIL2) piRISC loaded with L1MC piRNA (26 nt)
Assay: pre-steady-state target cleavage rate (min^-1); guide: L1MC piRNA 5'p-UAACUAAAUACUAUGCAAGCUGUAGG; MIWI and MILI are mouse PIWI proteins and EfPiwi is from a freshwater sponge; tags in brackets are library labels; higher = faster piRNA-guided slicing of the target
Summary of the method: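 A transcribed, DNA-blocked target RNA library […] was incubated at 33 °C for 0–8 or 0–960 min with 1 nM active affinity-purified piRISC carrying one synthetic guide, in HEPES–potassium acetate buffer with or without 500 nM GTSF1 partner protein. Uncleaved targets were then sequenced and normalised to depth and to weakly complementary targets. Data from three trials were pooled, with k3 capped at 0.0001 min^-1, and a burst-and-steady-state fit yielded the pre-steady-state cleavage rate.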

[1] = auxiliary factor: 500 nM mouse GTSF1
[2] = auxiliary factor: none (no GTSF1)
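Further: 1 nM active piRISC with 0.1 nM target library at 33 °C single turnover.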

| Sequence | pre-steady-state target cleavage rate [1] | pre-steady-state target cleavage rate [2] |
| --- | --- | --- |
| UCCUGGAUGUCGAAGCAUAGUGUUUAGUUA | 0.0115 ± 0.0044 | 0.00454 ± 0.0019 |
| UCCUCCUACAGCUUCCAUACUAUUUAGUUA | 0.0171 ± 0.0071 | – |
| UCCUGGAUGAGGUUGCAUAGUAUUUAGUUA | 0.129 ± 0.015 | 0.0136 ± 0.0032 |
| UCCUGGAUCAGCUUCCAUAGAAUUUAGUUA | 0.0103 ± 0.0054 | – |
| UCCUGGUACAACUUGCAUAGUAUUUAGUUA | 0.273 ± 0.023 | 0.012 ± 0.0031 |
| UCCUCGUACAGCUUGCAUACUAUUUAGUUA | 0.0786 ± 0.011 | 0.00274 ± 0.0022 |
| UCCUGGAUGAGGAUGCAUAGUAUUUAGUAA | 0.116 ± 0.029 | 0.00444 ± 0.002 |
| UCCUGGAUGUGCAUGCAUAGUUUUUAGUUA | 0.01 ± 0.0069 | 0.00641 ± 0.003 |
| UCCUGGUACACGUUGCAUAGUAUUUAGUUA | 0.19 ± 0.045 | 0.0113 ± 0.0051 |
| UCCUGGAUGAGCUUGGAUAGUAUAUAGUUA | 0.122 ± 0.017 | 0.00462 ± 0.0024 |
| UCCUGCUACAGCUUCCAAAGUAUUUAGUUA | 0.112 ± 0.015 | 0.00347 ± 0.0025 |
| UCCUGGAUGUGGAUGCAUAGUAUUUAGUAA | 0.0714 ± 0.012 | 0.00471 ± 0.003 |
| UCCUGGAUGUCGAACCAAUGUAUUUAGUUA | < 0.0001 | < 0.0001 |
| UCCUGGUACAGCUUGCAUUGUUUUUAGUUA | 0.0201 ± 0.0095 | 0.00647 ± 0.0034 |
| UCCUGGAUCAGCUUGCAAAGUAUUUACUUA | 0.0828 ± 0.013 | 0.00392 ± 0.0024 |
| UCCUGGAUGUGGAAGCAUAGUAUUUAGUUA | 0.026 ± 0.0048 | 0.00344 ± 0.0029 |
| UCCUGGAUGUCCUUGCAUAGUAAUAAGUUA | 0.0367 ± 0.013 | 0.00284 ± 0.0025 |
| UCCUGGAUGUCGUUGCAUAGUAUGUUAGUUA | 0.203 ± 0.042 | 0.00861 ± 0.0031 |
| UCCUGGAUGUGCUAGCAUAGAAUUUAGUUA | 0.0105 ± 0.0042 | 0.00267 ± 0.0022 |
| UCCUGGAACAGCUUGCUUAGUAUUUACUUA | 0.187 ± 0.032 | 0.00316 ± 0.0028 |
| UCCUGGAUGAGCUUGGAAAGUAUUUAGUUA | 0.0843 ± 0.011 | 0.00571 ± 0.0018 |
| UCCUGGAUGAGGUUGCAUAGUAUAUAGUUA | 0.163 ± 0.04 | 0.00623 ± 0.0021 |
| UCCUGGUACAGCUUCGUUAGUAUUUAGUAA | 0.165 ± 0.04 | 0.00388 ± 0.0027 |
| UCCUGGAACAGCUGUGCAUAGUAUUUAGUUA | 0.206 ± 0.015 | 0.00954 ± 0.0024 |
| UCCUGGAUGUCGUUGGAUACUAUUUAGUUA | < 0.0001 | < 0.0001 |

| Sequence | pre-steady-state target cleavage rate [1] | pre-steady-state target cleavage rate [2] |
| --- | --- | --- |
| UCCUGGAUGAGCUUGCAUAGAUAUUUAGUUA | 0.00786 ± 0.0038 | 0.00424 ± 0.0022 |
| UCCUGGAUGUCGUUGCGUAGUAUUUAGUUA | 0.0164 ± 0.0059 | 0.00779 ± 0.0026 |
| UCCUGGAUGAGGUUGCUUAGUAUUUAGUUA | 0.12 ± 0.01 | 0.0107 ± 0.0022 |
| UCCUGGUACAGCUUGCAUACUAAUUAGUUA | 0.0462 ± 0.019 | 0.00356 ± 0.0031 |
| UCCUGGAUGUGCUUGGAUAGUUUUUAGUUA | 0.00761 ± 0.0046 | 0.00414 ± 0.0024 |
| UCCUGCUACAGCUUGCAGAGUAUUUAGUUA | 0.27 ± 0.028 | 0.00514 ± 0.002 |
| UCCUGGAACAGGAAGCAUAGUAUUUAGUAA | 0.146 ± 0.013 | 0.00297 ± 0.0027 |
| UCCUGGAUGUGCUUGCAUUGUAAUUAGUUA | 0.0229 ± 0.0072 | 0.00338 ± 0.0033 |
| UCCUGGAUCAGCUUGCAAAGUAUUUUGUUA | 0.1 ± 0.018 | 0.00456 ± 0.0025 |
| UCCUGGAUGUCCUUGCAUAGGUAUUUAGUUA | 0.00785 ± 0.0038 | 0.00689 ± 0.0025 |
| UCCUGGAUCAGCUUGGUUAGUAUUUAGUUA | 0.209 ± 0.016 | 0.0137 ± 0.0033 |
| UCCUCCUAUAGCUUGCAUAGUAUUUAGUUA | 0.244 ± 0.015 | 0.00658 ± 0.0019 |
| UCCUGGAUGUCGUUGCAUAGUAUCUUAGUUA | 0.0991 ± 0.021 | 0.00848 ± 0.0026 |
| UCCUGGUACAGCUUGCAUAGUUUUUAGUUA | 0.0505 ± 0.013 | 0.00579 ± 0.0038 |
| UCCUGGAUGUCGAUGCAUAGUAUUAUAGUUA | 0.123 ± 0.021 | 0.00538 ± 0.0026 |
| UCCUGGAUGUCCUUGCAUAGUAUUUAGUGA | 0.0966 ± 0.018 | 0.00382 ± 0.0024 |
| UCCUGGAACAGCUUUGCAUAGUAUUUAGUUA | 0.248 ± 0.016 | 0.00711 ± 0.0027 |
| UCCUGCUACAGCUUGCAUUGUUUUUAGUUA | 0.0212 ± 0.007 | 0.00289 ± 0.0028 |
| UCCUGGAUGAGGUUGCAUAGUAUUUAGUAA | 0.0985 ± 0.018 | 0.004 ± 0.0027 |
| UCCUGGAUGUGCUUGGUUAGUAUUUAGUAA | 0.149 ± 0.026 | 0.0127 ± 0.003 |
| UCCUGGAUGUCCUUGCAUAGUAUUCUAGUUA | 0.1 ± 0.022 | 0.00384 ± 0.0034 |
| UCCUGGAUGUGCUUGGUUAGUAUUUAGUUA | 0.0978 ± 0.017 | 0.01 ± 0.0025 |
| UCCUGGAUGUCGAAGCAUAGUAUUUAAGUUA | 0.064 ± 0.0095 | 0.00425 ± 0.0022 |
| UCCUGGAUGUCCUUGCAAAGUAUUAAGUUA | 0.0398 ± 0.0098 | 0.00691 ± 0.0023 |
| UCCUGGAUGUCCUUGCAUGGUAUUUAGUUA | 0.0346 ± 0.011 | 0.00814 ± 0.0026 |
